Measured values as given in PubChem BioAssay AID1508600 (Functional Genomics Laboratory (NCATS/FGL), 2020).
Hit rate of the full screen: of about 53,000 sequences, about 3,700 (7%) were called active.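 The calls were made as follows: active = gene knockdowns whose robust z-score for IL-1 alpha signal is at least 2 or at most -2, so actives lie on both sides; inactive = the rest.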 This excerpt belongs to a sample that is enriched for actives.

Test: Components of the Cytosolic LPS Sensing Pathway: Gene Identification via Genome-wide siRNA Screen;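 also: robust z of the log signal after scaling to non-targeting control siRNA wells of the plate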
Conditions: RAW264.7 macrophages, IL-1a HTRF, actives lie on both sides, screened at 100 nM (by protocol), cells primed 5 h with Pam3CSK4 first
Method in brief: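 Using IL-1a HTRF as read-out, the screen measured release from RAW264.7 cells after 48h siRNA knockdown (100 nM), 5 h Pam3CSK4 priming and 24 h cytosolic LipidA. Values were expressed relative to negative-control wells as robust z-scores.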

Q: With GCCUACAUAACCUUAAUAUTT against Slc4a10 as the sequence, how does the z-score read?
A: 2.2 (active)

Q: With GGUCUGUGCAAGCAAAUCGTT against Cacng2 as the sequence, how does the z-score read?
A: -0.153 (inactive)

Q: For CCAACCAAAGAUGAAUUGUTT against Usp19, which z-score is on record?
A: -0.445 (inactive)

Q: For GGUUUGGUUGAAAUUGAACTT against Smc5, which z-score is on record?
A: -1.16 (inactive)

Q: With GGUUGACCUGUGCUUUUCGTT against Arr3 as the sequence, how does the z-score read?
A: -0.625 (inactive)

Q: Which z-score does the source give for GGGAAUUUAUGCAUUAGCATT against Kif2a here?
A: 0.111 (inactive)

Q: For GGCUGAAGAGAUUGUCAAUTT against Aars, which z-score is on record?
A: -0.392 (inactive)

Q: With CCCUAGAGAUGGUGGGUCUTT against Olfr934 as the sequence, how does the z-score read?
A: -0.484 (inactive)

Q: For GCGAUUCAGAGACCUAUGGTT against Aven, which z-score is on record?
A: -2.22 (active)

Q: For CCUUGAGUACUUAUUGCGUTT against Chac1, which z-score is on record?
A: 0.934 (inactive)

Q: With GUUUCUUCCAAACUCCAUCTT against Olfr487 as the sequence, how does the z-score read?
A: 0.622 (inactive)

Q: Which z-score does the source give for GGCGAACUGAAGGAUAUGGTT against Anapc5 here?
A: 0.835 (inactive)

Q: With GGAUCACUAACUUUUCCAATT against Trpc3 as the sequence, how does the z-score read?
A: 3.46 (active)

Q: Which z-score does the source give for GCCAAACUAUCAGAGAUGGTT against Slc38a7 here?
A: 0.0528 (inactive)

Q: Which z-score does the source give for GCAUGAGUAUUCCAAGGAGTT against Arhgef7 here?
A: -2.36 (active)

Q: For GUCACUCUUUUUUAUGGAATT against Olfr485, which z-score is on record?
A: -1.48 (inactive)

Q: For GGAUCCUGCAUAUCUCAAATT against Mrps18c, which z-score is on record?
A: 0.186 (inactive)

Q: Which z-score does the source give for CCAUCCGUAACAUCGACUGTT against Mboat7 here?
A: -0.293 (inactive)

Q: With CCUAAAGAAAGGUUAAAGATT against Sfr1 as the sequence, how does the z-score read?
A: -0.763 (inactive)

Q: With GCUAUUUUUAUAAGGGCCATT against Sh2b2 as the sequence, how does the z-score read?
A: 2.94 (active)

Q: Which z-score does the source give for GGGAUCAUAAAGAUAACUUTT against Fasn here?
A: 2.2 (active)

Q: For GCAUAAACUAACCACUUAGTT against Evi2b, which z-score is on record?
A: -1.77 (inactive)

Q: Which z-score does the source give for GGUGGAAUUAUGCAUGCUATT against Olfr1094 here?
A: 1.45 (inactive)

Q: With GGCAGACAACUUCUACCAATT against Crim1 as the sequence, how does the z-score read?
A: 2.52 (active)

Q: With GCAUCCACCUCAACGAUAUTT against Dlg3 as the sequence, how does the z-score read?
A: -1.33 (inactive)

Q: With GGGAUCAAUGCUUAAUACATT against Zfp2 as the sequence, how does the z-score read?
A: 1.1 (inactive)

Q: For GCUGAGUUCAUUGCAAUGCTT against Cyp4a12b, which z-score is on record?
A: 0.274 (inactive)

Q: For GGGCUCCAAUUUGCUACCATT against Grp, which z-score is on record?
A: 0.342 (inactive)

Q: With CCAUCUUGAAGAUUCGUUCTT against Olfr486 as the sequence, how does the z-score read?
A: -1.24 (inactive)

Q: With CCACAGCCAAAUGCACAAGTT against Platr26 as the sequence, how does the z-score read?
A: 0.31 (inactive)

Q: For GGAAGGUGGCUAUUUUAAUTT against Acsl3, which z-score is on record?
A: -0.207 (inactive)

Q: For CCUCACAAAUAUACAGUUCTT against Pira2, which z-score is on record?
A: 0.519 (inactive)

Q: With GGAUCAUUCGGACAAAAGUTT against Pax5 as the sequence, how does the z-score read?
A: -1.31 (inactive)

Q: Which z-score does the source give for GGUAUCAUUUACUUUGAACTT against Gtf2f2 here?
A: -0.0825 (inactive)

Q: For CCGGAAGCUAUUGACCAUUTT against Tmem11, which z-score is on record?
A: 3.21 (active)

Q: Which z-score does the source give for GGUGACUGGUAAAUGCCAGTT against Olfr1502 here?
A: -0.428 (inactive)

Q: With “AAAGGACUGCCUAAGACAATT against Vmn1r203” as the sequence, how does the z-score read?
A: -0.921 (inactive)

Q: With GCACGCUAUUGGCUAUGAGTT against BC052040 as the sequence, how does the z-score read?
A: -0.0182 (inactive)

Q: For GGAUAAAAGCAUUUGAGUCTT against Acp1, which z-score is on record?
A: 0.694 (inactive)

Q: For CCACAUACAUUUCACAGGGTT against Kdf1, which z-score is on record?
A: -0.806 (inactive)

Q: Which z-score does the source give for GGUUUCAUGAAAGAGGAGCTT against Cbs here?
A: -0.926 (inactive)

Q: Which z-score does the source give for CCAGUCCUACUUAGCAAAGTT against Lrrc75a here?
A: -1.48 (inactive)

Q: With “CGCAUACUGUGGAAUAGUUTT against Spag4” as the sequence, how does the z-score read?
A: -1.26 (inactive)

Q: With GUUUUUGCUAUGGCUCGUATT against H3c1 as the sequence, how does the z-score read?
A: 0.92 (inactive)

Q: Which z-score does the source give for GGAGAAGCAAAACUUUUAATT against Snrpa1 here?
A: -2.87 (active)

Q: For GGACAUCAAGUUCUUGCCATT against Hspa5, which z-score is on record?
A: -0.478 (inactive)

Q: Which z-score does the source give for GCUCUUGACUCACUCAGCATT against Il1bos here?
A: -2.01 (active)

Q: Which z-score does the source give for GCCUCUACUGGUUAUUUAATT against Slc22a15 here?
A: 2.09 (active)

Q: For GGUACUUCAUCGAUUCAGCTT against Zfp593, which z-score is on record?
A: -0.561 (inactive)

Q: For GGAAGAAUCGUUUAUGACATT against Ppp4r2, which z-score is on record?
A: 0.73 (inactive)

Q: With GCCUCAUUGAAAGGAUCCATT against Mgat5b as the sequence, how does the z-score read?
A: -2.32 (active)

Q: For GGUGGAAAAUGGUUGGUUUTT against Mfap3, which z-score is on record?
A: -0.493 (inactive)

Q: For CCCAAAUAACAGAGAAAUGTT against St8sia6, which z-score is on record?
A: 0.818 (inactive)

Q: With GGGACAGGAACAAACAAGCTT against Polq as the sequence, how does the z-score read?
A: 2 (inactive)

Q: With CGUUAGCAUCAGGUCAAGUTT against Zfp251 as the sequence, how does the z-score read?
A: -0.323 (inactive)

Q: Which z-score does the source give for GCACGAAUCCUUGGAGAAATT against Batf2 here?
A: -0.254 (inactive)

Q: For GCCCGGAGAAUAUUAACUATT against Mllt11, which z-score is on record?
A: 2.21 (active)

Q: Which z-score does the source give for GGCUCUGAACAGCAUUGACTT against Mdfi here?
A: -0.521 (inactive)

Q: With GCGAGUGACACAUCUUCUCTT against Klhl7 as the sequence, how does the z-score read?
A: 0.467 (inactive)

Q: Which z-score does the source give for GCUACGUGUACCUGGAGUGTT against Cpeb1 here?
A: -0.502 (inactive)

Q: For GCUCUGUGGACUUCUUGGATT against Znrf4, which z-score is on record?
A: -0.687 (inactive)

Q: Which z-score does the source give for GGUUCUUUUAUGGAUGACATT against Prkaa2 here?
A: -0.964 (inactive)

Q: Which z-score does the source give for CCUCCUGACCUUAAUCUUGTT against P2rx1 here?
A: 0.507 (inactive)

Q: For GGAAGAGAGAUUCCUAUAGTT against Sec11a, which z-score is on record?
A: -2.03 (active)

Q: With GGAUGCAUUUCUGAGCCACTT against Tacc2 as the sequence, how does the z-score read?
A: -1.62 (inactive)

Q: For GCCACUGAUGUAAGGCUCATT against Lurap1l, which z-score is on record?
A: 0.871 (inactive)

Q: Which z-score does the source give for GCUUUUCACAUGAUGUGUUTT against Klrb1a here?
A: -0.5 (inactive)

Q: With CCGAGACAUAUACAAAGGATT against Klkb1 as the sequence, how does the z-score read?
A: -0.36 (inactive)

Q: With GGCUCAAAGUUUUCAGAGATT against Kctd14 as the sequence, how does the z-score read?
A: -0.0155 (inactive)
